# In PubChem BioAssay AID624354 (Sanford-Burnham Center for Chemical Genomics, 2012):
# About 3,800 (1.1%) of roughly 360,000 compounds were called active.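 How the source made its calls: active means compounds causing at least 50% loss of cell viability in the single-dose screen, relative to plate controls; inactive means the rest.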 What follows is part of a selection rich in actives, with near analogues and random picks from the rest.
# Test: TRAIL-exposed caspase-8 expressing cell killing – NB7+C8 cells, ATPlite luminescence, TRAIL sensitizer project, primary screen (AID 624354)
# Details: at 10 µM, stronger effect = higher value
row,Compound,"inhibition (viability loss, TRAIL sensitization)"
1,O=C1OCCN1C(=O)[C@H]1[C@H](c2ccc(Cl)cc2)C(c2cccc(Cl)c2)=NN1c1ccc(Br)cc1,-0.36% (inactive)
2,CC(C)C[C@@H](COc1ccccc1)N1CCN(CC(C)C)CCC1=O,-6.68% (inactive)
3,COCc1cc(=O)[nH]c2cc(NC(=O)C(F)(F)F)c(C)cc12,1.06% (inactive)
4,CC1CN(C(=O)CCC(=O)NCCCN2CCC(Cc3ccccc3)CC2)c2cc(Cl)ccc2O1 (configuration not stated),40.8% (inactive)
5,COC(=O)c1sc(SC)c(S(=O)(=O)C(C)C)c1N/N=C(\C#N)S(=O)(=O)c1ccccn1,-10.6% (inactive)
6,COc1ccc2nc(-c3ccccn3)ccc2c1,80.3% (active)
7,Cc1ccc(N(Cc2cc(=O)[nH]c3ccccc23)C(=O)CCl)cc1,92.9% (active)
8,COc1ccc(C(=O)NC(Cc2ccc(OC(=O)c3ccc(OC)cc3)cc2)C(=O)O)cc1 (configuration not stated),7.3% (inactive)
9,Cc1ccc(S(=O)(=O)NNC(=S)NC(C)(C)C)cc1,-2.34% (inactive)
10,CCOC(=O)c1[nH]c(C)c(C(=O)OCC(=O)N2c3ccccc3CC2C)c1C (configuration not stated),6.75% (inactive)
11,COc1ccc(N2c3ccccc3CN(Cc3ccccc3)[C@@H](C)[C@H]2Cc2ccc(-c3ccccc3)cc2)cc1,-5.86% (inactive)
12,COc1cccc(C(=O)Nc2ccc3nc4n(c(=O)c3c2)CCCCC4)c1,23.6% (inactive)
13,COC(=O)c1ccc(COC(=O)c2cnc(Cl)c(Cl)c2)cc1,1.15% (inactive)
14,Nc1nc2ncccn2c1-c1ccccc1,-21.7% (inactive)
15,CC(C#N)OC(=O)c1cccnc1SCC(=O)Nc1ccc2c(c1)OCO2 (configuration not stated),4.56% (inactive)
16,CN1CC(c2ccccc2)C2(COc3ccccc3C2=O)C12C(=O)Nc1ccccc12 (configuration not stated),1.61% (inactive)
17,CC1CCc2c(sc3c2C2=NS(=O)(=O)CCN2C=N3)C1 (configuration not stated),-12.9% (inactive)
18,COCCNC(=O)c1ccccc1-c1nc(-c2ccccc2Cl)no1,4.78% (inactive)
19,Cc1ccc(NC(=O)CSCC(=O)N2CCOCC2)cc1,-10.5% (inactive)
20,CC(C)CNC(=O)COC(=O)c1ccccc1OCC(=O)Nc1ccc(Br)cc1,5.47% (inactive)
21,O=C(/C=C/c1ccc(Cl)cc1)NCCCn1ccnc1,-4.39% (inactive)
22,CN(Cc1ccccc1)S(=O)(=O)c1nnc(NC(=O)c2ccccc2F)s1,-10.5% (inactive)
23,COc1cc(C(=O)N(C)Cc2cccc(OC)c2OC)ccc1OCC(=O)Nc1cccc(C(F)(F)F)c1,28.6% (inactive)

row,Compound,"inhibition (viability loss, TRAIL sensitization)"
1,CC(C)(C)CC(=O)Nc1nc(C(N)Cc2ccc(C(F)(F)F)cc2)cs1 (configuration not stated),-0.292% (inactive)
2,Cc1ccc(C)c(NC(=O)CSc2nc3c(oc4ccccc43)c(=O)n2-c2ccccc2)c1,-5.26% (inactive)
3,Cc1ccccc1C(=O)NNC(=O)CN1C(=O)c2ccccc2C1=O,-2.34% (inactive)
4,O=C(CCc1ccccc1)NCCc1cccs1,-4.77% (inactive)
5,CC(C)(C)OC(=O)C[C@@H]1C/C=C\C[C@@H](CC(=O)N[C@H](CO)Cc2ccccc2)C(=O)NC[C@@H](c2ccccc2)OC1=O,3.83% (inactive)
6,CCOC(=O)c1c(C)[nH]c2c1-c1ccccc1C(=O)C2=O,94% (active)
7,Cc1ccc(-c2ccc(=O)n(CC(=O)NCCCN3CCCCC3)n2)cc1,16% (inactive)
8,COc1cc(C=NC2CCCCC2)ccc1O,-2.08% (inactive)
9,CC(C)CCC(C)NC(=O)c1ccc2nccnc2c1 (configuration not stated),13.2% (inactive)
10,O=C(CSc1c2c(nc3ccc(Cl)cc13)CCCC2)NCc1ccco1,7.83% (inactive)
11,O=C(NCCc1ccccn1)c1nc(Cn2cc([N+](=O)[O-])cn2)no1,2.01% (inactive)
12,COc1ccc(/C=N/NC(=O)Cn2cc(C(F)(F)F)ccc2=O)cc1,-0.17% (inactive)
13,O=C(N/N=C/C=C/c1ccco1)c1cccs1,-0.972% (inactive)
14,NN=C(NN=Cc1ccccc1)c1ccccc1,12.4% (inactive)
15,COc1ccc(C(C)NC(=S)NC2CCCCC2)cc1OC (configuration not stated),-10.3% (inactive)
16,O=C(Nc1nnc(-c2ccc(F)cc2)s1)c1c(F)cccc1Cl,1.33% (inactive)
17,O=C(COC(=O)c1ccco1)Nc1ccc(Cl)cn1,-1.44% (inactive)
18,O=[N+]([O-])c1ccc(C=Nc2ccc(Cl)cc2Cl)s1,53.8% (active)
19,COCCCNC(=O)c1cccc2c(-c3ccc(O)c(OC)c3)coc12,14.2% (inactive)
20,CC1CC(C)CN(CC(=O)N2c3ccccc3CCc3ccccc32)C1 (configuration not stated),-22.2% (inactive)
21,COCCN(C(=O)CCC(=O)Nc1ccccn1)C(C(=O)NCCC(C)C)c1ccc(OC)cc1 (configuration not stated),-1.74% (inactive)
22,COc1ccc(S(=O)(=O)N2CN(CCc3ccc(OC)c(OC)c3)c3nc4ccccc4nc32)cc1,5.09% (inactive)
23,CSCc1ccc(C(=O)Nc2cc(C)cc(C)c2)cc1,66.6% (active)

row,Compound,"inhibition (viability loss, TRAIL sensitization)"
1,COC(=O)Cc1[nH]n(-c2nc3ccccc3s2)c(=O)c1C(C)=Nc1ccc(OC)cc1,61.1% (active)
2,CCCN1C(=O)C(NC(C)=O)c2cc(OC)ccc21 (configuration not stated),-4.35% (inactive)
3,COc1ccc(CN2C(=O)CN=C2Nc2ccc(C)cc2C)cc1,-15.6% (inactive)
4,Cn1c(NC(=O)c2ccccc2)nc2ccccc21,49.5% (active)
5,Cc1cc(C)c(S(=O)(=O)NN=C2c3ccccc3[C@H]3Cc4csc[n+]4[C@@H]23)c(C)c1,-3.55% (inactive)
6,Cc1nc2ccccc2n1C(=O)N1CCOCC1,-8.36% (inactive)
7,Fc1ccc(-c2ccc(CNCc3ccccn3)o2)cc1Cl,4.36% (inactive)
8,O=C1C2C3C=CC(C4CC34)C2C(=O)N1c1nccs1 (configuration not stated),-2% (inactive)
9,O=C(Nc1cccc2c1N(C(=O)c1ccco1)CCC2)c1ccco1,-4.17% (inactive)
10,O=C(c1ccc(F)cc1)n1c(=S)nc2ccccn21,83% (active)
11,Cc1ccc(-c2ccc(CN3C(C(C)C)C(=O)N(Cc4cn(CCC5OCCO5)nn4)CCS3(=O)=O)cc2)cc1 (configuration not stated),-2.12% (inactive)
12,COc1ccc(CN2CC(C(=O)NCCc3ccc(Cl)cc3)CC2=O)cc1 (configuration not stated),10.4% (inactive)
13,CC(C)C[C@H]1CNC(=S)N1C[C@H]1CCCN1C[C@H](Cc1ccc(O)cc1)N1C[C@H](Cc2ccc(O)cc2)N(CC2CCCCC2)C1=S,9.11% (inactive)
14,COc1ccc(CC(N)c2csc(NC(=O)Nc3ccc(C(C)C)cc3)n2)cc1 (configuration not stated),92.1% (active)
15,COc1cccc(-c2cc3nc(NCCOc4ccccc4Cl)n(C)c(=O)c3s2)c1,-1.03% (inactive)
16,COc1cc(NC(=O)c2ccccc2)c(OC)cc1NC(=O)Cc1ccccc1,-3.72% (inactive)
17,C=CCN(CC=C)C(=O)CN1C(=O)c2ccccc2C1=O,36.5% (inactive)
18,CCc1ccc(-c2cc(C(=O)NN3CCN(C)CC3)c3ccccc3n2)cc1,58.3% (active)
19,O=C(Nc1n[nH]c(C(F)(F)F)n1)c1cccs1,-2.07% (inactive)
20,Cc1cc(C)cc(NC(=O)NCc2ccccn2)c1,7.88% (inactive)
21,Cc1nc(-c2ccc(NC(=O)c3cccs3)cc2)cs1,81% (active)
22,C[C@@H]1CC2=C(C(=O)OC(C)(C)O2)[C@@H](C2CC2)O1,-8.67% (inactive)
23,NC(N)=N/N=C/c1ccc(OCc2ccc(Cl)cc2Cl)cc1,50.1% (active)

row,Compound,"inhibition (viability loss, TRAIL sensitization)"
1,CCCc1nn2c(=O)cc(CSCC(=O)Nc3cccc(C)c3)nc2s1,-0.888% (inactive)
2,Nc1ccccc1-c1nc2ccncc2[nH]1,12.6% (inactive)
3,O=C(c1ccc(F)cc1)N1CCC(n2nnc3ccccc32)CC1,-1.41% (inactive)
4,CC(C)CNC(=S)NC(=O)c1ccc(Cl)cc1,-9.78% (inactive)
5,Cc1nn(-c2ccccc2)c(Cl)c1/C=N/NC(=O)c1nn(C)cc1[N+](=O)[O-],54.6% (active)
6,CN(C)CCCn1c(N)c(C#N)c2nc(C#N)c(C#N)nc21,-10.7% (inactive)
7,CC(=O)Nc1ccc(C(=O)NNC(=O)CCCCC(=O)NNC(=O)c2ccc(NC(C)=O)cc2)cc1,-1.99% (inactive)
8,O=C(CCNC(=O)c1ccc(Br)cc1)Nc1cccc(S(=O)(=O)N2CCCCC2)c1,5.98% (inactive)
9,CCN(CC(=O)NC1CCS(=O)(=O)C1)c1nc(-c2cccnc2)nc2ccccc12 (configuration not stated),11.4% (inactive)
10,Cc1ccc(-n2cc3ccc([N+](=O)[O-])cc3n2)cc1,25.5% (inactive)
11,O=C(C[C@H]1C/C=C\C[C@@H](NC(=O)OCC2c3ccccc3-c3ccccc32)C(=O)O[C@@H](c2ccccc2)CNC1=O)N[C@H](CO)Cc1ccccc1,73.9% (active)
12,O=C(NNC(=O)c1ccccc1O)c1ccccc1O,59.8% (active)
13,Cc1cccc(C(=O)OC(C)C(=O)NC2CCCc3ccccc32)c1O (configuration not stated),12.2% (inactive)
14,CCOC(=O)c1c(NC(=O)CCl)sc(C(=O)N(CC)CC)c1C,92.5% (active)
15,CN(C)CCCN(C(=O)c1ccc(S(=O)(=O)N2CCCc3ccccc32)cc1)c1nc2ccc(F)cc2s1,49.7% (active)
16,CCN(CC)S(=O)(=O)c1ccc(N2CCOCC2)c(NC(=O)C2CSC3(C)CCC(=O)N23)c1 (configuration not stated),-1.07% (inactive)
17,CN(C)N=Nc1ccc2nc[nH]c2c1,-7.76% (inactive)
18,O=C(CN1CCN(S(=O)(=O)c2ccc(Cl)s2)CC1)NCc1ccc(Cl)cc1,15.3% (inactive)
19,CSc1ncccc1C(=O)Nc1nc2ccc(F)cc2s1,10.7% (inactive)
20,CCCCc1c(-c2ccc(Cl)cc2)ncn1CCc1ccccc1OC,31.8% (inactive)
21,N#Cc1ccc(CN2CCN(CC(=O)Nc3ccccc3C(=O)NC3CC3)CC2)cc1,-1.82% (inactive)
22,O=C(Nc1ccc(OC(F)(F)F)cc1)c1ccc2c(c1)no[n+]2[O-],86.8% (active)
23,O=C(COC(=O)c1ccc(O)cc1O)c1ccc2c(c1)OCCO2,0.773% (inactive)
